FMDV antiviral = High Throughput Screening for Foot and Mouth Disease Virus Antivirals; FMDV antiviral cell-based qHTS; Potency, µM (doses to about 57.9 µM), most hits filed as inhibitors; hit rate 1.2% among 410,000; AID 1159524, 2015; calls by dose curve; tested in HEK293T cells; note: read-out not given here; nearly all actives have a fitted effect of over 45% in size
Sm TGR block = qHTS Assay for the Inhibitors of Schistosoma Mansoni Peroxiredoxins; Schistosoma mansoni thioredoxin glutathione reductase (TGR), Q962Y6; purified TGR, DTNB reduction, TNB absorbance 405 nm; Potency, µM (top dose mostly 114 µM), hits mostly inhibitors; hit rate 3% among 360,000; AID 485364, 2010; note: nearly all actives have a fitted effect of over 60% in size
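Kinetic colorimetric format: TGR-catalysed, NADPH-driven DTNB reduction monitored via TNB absorbance. Enzyme dispensed at 20 nM; compound exposure 15 min at room temperature before reaction start.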
RE007 growth inh = qHTS Assay for Inhibitors of the HIV-1 protein Vpr; S. pombe RE007 Vpr strain, BacTiter-Glo ATP luminescence, 24 h; AID 651644, 2012; hit rate 0.21% among 360,000; Potency, µM (series often up to 92.2 µM), hits mostly inhibitors; active = well fitted falling curve with a large enough effect; inconclusive = small, poorly fitted or top-dose-only effect; inactive = no such curve, though single readings can be large or run the other way; note: nearly all actives have a fitted effect of over 50% in size
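Fission yeast strain RE007, carrying one chromosomally integrated HIV-1 vpr copy, was seeded at OD 0.01 in PMG+AL medium with 23 nL pinned compound. After 24 h at 30 °C and 99% humidity, viability was read by BacTiter-Glo luminescence.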
Tb PYK inh = qHTS of Trypanosoma Brucei Inhibitors; pyruvate kinase (Trypanosoma brucei), Q57TT1; TbPYK enzyme, Kinase-Glo Plus ATP luminescence, 45 min; Potency, µM (series often up to 76.8 µM), most hits filed as inhibitors; hit rate 0.12% among 410,000; AID 624173, 2012; note: nearly all actives have a fitted effect of over 50% in size
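Activity of T. brucei pyruvate kinase was followed by Kinase-Glo Plus luminescence after the enzyme reacted 45 min at room temperature with 130 uM ADP (final) and substrate. Test compounds were added before ADP at multiple concentrations.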
Hits are given with their value. Compounds with a hit are over-represented: about 3.7% of the library has one in this group of screens. Unless noted, calls come from the whole dose curve; as a rule, active = well fitted curve in the direction sought with a large enough effect; inconclusive = small, poorly fitted or top-dose-only effect, or another doubt; inactive = no such curve, though single readings can be large; an effect the other way counts as inactive or inconclusive.

How did CC1(C)CC1C(=O)N/C(=C/CCCCSCC(N)C(=O)O)C(=O)O (centres undefined) do in these assays?
Tb PYK inh: inactive

What do the screens show for `Cc1cc(SCC(=O)c2ccc(O)c(O)c2)nc2ccccc12`?
FMDV antiviral: inactive; Sm TGR block: 2.8µM; RE007 growth inh: inactive; Tb PYK inh: inactive

What do the screens show for `O=C(CC1Oc2ccccc2NC1=O)NC1CC1` (centres undefined)?
Sm TGR block: 79µM

Results for COc1ccc(-c2csc(NC(=O)c3ccc(OCC(=O)N4CCOCC4)c(OC)c3)n2)cc1 ?
FMDV antiviral: inconclusive; Sm TGR block: inactive; RE007 growth inh: inactive; Tb PYK inh: inactive

Results for O=C(NCc1ccco1)C(c1ccccc1)N(Cc1ccccc1)C(=O)Cn1nnc2ccccc21 (centres undefined) ?
FMDV antiviral: inactive; Sm TGR block: inactive; RE007 growth inh: inactive; Tb PYK inh: inactive

Results for O=C(CSc1ncnc2c1nnn2Cc1ccc(F)cc1)NCC1CCCO1 (centres undefined) ?
FMDV antiviral: 35µM; Sm TGR block: inactive; RE007 growth inh: inactive; Tb PYK inh: inactive

What do the screens show for `CCOc1cc(C(=O)OCC(=O)NCc2ccco2)cc(OCC)c1OCC`?
FMDV antiviral: inconclusive; Sm TGR block: 25.1µM; RE007 growth inh: inactive; Tb PYK inh: inactive

What do the screens show for `CC1(OC(=O)c2ccc(Cl)nc2)C(=O)C=C2C=C3CCCN3C=C2C1=O` (centres undefined)?
FMDV antiviral: inactive; Sm TGR block: 35.5µM; RE007 growth inh: inactive; Tb PYK inh: inactive

What do the screens show for `Clc1ccccc1C(c1nnnn1Cc1ccco1)N1CCN(Cc2ccco2)CC1` (centres undefined)?
FMDV antiviral: inactive; Sm TGR block: 32µM; RE007 growth inh: inactive; Tb PYK inh: inactive

How did COc1cccc(-c2nc(CS(=O)CC(=O)NC(C)CCc3ccccc3)c(C)o2)c1 (centres undefined) do in these assays?
FMDV antiviral: inactive; Sm TGR block: 10µM; RE007 growth inh: inactive; Tb PYK inh: inactive

Results for O=C(CSc1oc(-c2cccs2)nc1S(=O)(=O)c1ccccc1)Nc1ccc(F)cc1 ?
FMDV antiviral: inactive; Sm TGR block: inactive; Tb PYK inh: inactive

Results for COc1cccc(N2CCN(C3CC(=O)N(c4cccc(Cl)c4)C3=O)CC2)c1 (centres undefined) ?
FMDV antiviral: inactive; Sm TGR block: 45µM; RE007 growth inh: inconclusive; Tb PYK inh: inactive

What do the screens show for `CCOC(=O)[C@]12Cc3cc(OC)ccc3[C@H]1N(C)C(=O)c1ccccc12`?
FMDV antiviral: inconclusive; RE007 growth inh: inactive; Tb PYK inh: inactive

How did NC1=NN=C(c2ccc3c(c2)OCCO3)CS1 do in these assays?
FMDV antiviral: 11µM; Sm TGR block: inconclusive; RE007 growth inh: inactive; Tb PYK inh: inactive

What do the screens show for `CN1CCN(C(c2ccc(C(F)(F)F)cc2)c2ccc3cccnc3c2O)CC1` (centres undefined)?
FMDV antiviral: inactive; Sm TGR block: 0.32µM; RE007 growth inh: inactive; Tb PYK inh: inactive

Results for O=C(NC1CCCCCC1)C1CCN(C(=O)N2CCOc3ccc(Cl)cc32)CC1 ?
FMDV antiviral: inactive; Sm TGR block: inactive; Tb PYK inh: inactive

Results for Cc1ccc(C)c(C(=O)COc2ccc(C)nc2[N+](=O)[O-])c1 ?
FMDV antiviral: inactive; Sm TGR block: 11µM; RE007 growth inh: inactive; Tb PYK inh: inactive

What do the screens show for `COc1ccc(CCNC(=O)CS(=O)Cc2nc(-c3ccc(C)cc3)oc2C)cc1OC` (centres undefined)?
FMDV antiviral: inactive; Sm TGR block: inconclusive; RE007 growth inh: inactive; Tb PYK inh: inactive

How did c1ccc(C(c2ccccc2)N2CCN(c3nc4ccccc4n4cnnc34)CC2)cc1 do in these assays?
FMDV antiviral: 28µM; Sm TGR block: inactive; RE007 growth inh: inactive; Tb PYK inh: inactive

What do the screens show for `Cc1cccc(NC(=O)CSc2nnc(-c3cnccn3)n2Cc2ccco2)c1`?
FMDV antiviral: inactive; Sm TGR block: inconclusive; RE007 growth inh: inactive; Tb PYK inh: inactive

How did O=C(CCN1C(=O)/C(=C\c2ccco2)SC1=S)Nc1ccc(C(=O)O)c(O)c1 do in these assays?
FMDV antiviral: inactive; Sm TGR block: 18µM; RE007 growth inh: inactive; Tb PYK inh: inactive

What do the screens show for `COc1cccc(CNC(=O)c2c(OC)cc(=O)n3c2CCN(C(=O)c2ccc(Cl)cc2)CC3)c1`?
FMDV antiviral: inactive

Results for CCNC(=O)CN1C(=O)NC(Cc2ccccc2)(Cc2ccccc2)C1=O ?
FMDV antiviral: inactive; Sm TGR block: inactive; RE007 growth inh: inactive; Tb PYK inh: inactive

How did COCc1cc(=O)n2[nH]c(-c3ccco3)cc2n1 do in these assays?
FMDV antiviral: inactive; Sm TGR block: inactive; RE007 growth inh: inactive; Tb PYK inh: inactive

Results for CC1Cc2ccccc2N1C(=O)CSc1nnc2n1C(C)(C)Cc1ccccc1-2 (centres undefined) ?
FMDV antiviral: inconclusive; Sm TGR block: inactive; RE007 growth inh: inactive; Tb PYK inh: inactive

What do the screens show for `CC(C)Oc1ccc(C(=O)NCC2Cc3cc(F)cc(-c4cnccn4)c3O2)cc1` (centres undefined)?
FMDV antiviral: inactive

What do the screens show for `CC1=C(SCc2ccccc2)C(=O)c2ccccc2C1=O`?
FMDV antiviral: inconclusive; RE007 growth inh: inconclusive; Tb PYK inh: inactive

How did Cc1ccc(C(=O)NC(=S)NNS(=O)(=O)c2ccc(C)cc2)cc1 do in these assays?
FMDV antiviral: inactive; Sm TGR block: 22.4µM; RE007 growth inh: inactive; Tb PYK inh: inactive

Results for COc1cc(N=c2ssnc2Cl)cc(OC)c1 ?
FMDV antiviral: 40µM; Sm TGR block: 79µM; RE007 growth inh: inconclusive; Tb PYK inh: 28µM

How did Cc1ccc(NC(=O)CSc2nnc(-c3cnccn3)n2Cc2ccco2)cc1 do in these assays?
FMDV antiviral: inactive; Sm TGR block: 45µM; RE007 growth inh: inactive; Tb PYK inh: inactive

How did Cc1cc(-n2c(C)cc(C(=O)CSc3ncnc4ccccc34)c2C)no1 do in these assays?
FMDV antiviral: 13µM; Sm TGR block: inactive; RE007 growth inh: inactive; Tb PYK inh: inactive

How did COc1cc(C(=O)OCC(=O)NCc2ccco2)cc(OC)c1OC do in these assays?
FMDV antiviral: inactive; Sm TGR block: 44.7µM; RE007 growth inh: inactive; Tb PYK inh: inactive

Results for Cc1nc(=O)c(-c2ccccc2)c(C)n1-c1cccc(C(=O)O)c1 ?
FMDV antiviral: inactive; Sm TGR block: inactive; RE007 growth inh: inactive; Tb PYK inh: inactive

What do the screens show for `OC[C@@H]1CN(Cc2ccc3c(c2)OCO3)C[C@H](n2cnc3c(NC4CC4)ncnc32)O1`?
FMDV antiviral: inactive; RE007 growth inh: inactive; Tb PYK inh: inactive

Results for COC(=O)c1sc(C(=O)OC)c(C(=O)OC)c1C(=O)OC ?
FMDV antiviral: inactive; Sm TGR block: inactive; RE007 growth inh: inactive; Tb PYK inh: inactive

How did CCc1cccc(C)c1NC(=O)Cn1nnc(-c2nc(-c3ccccc3F)no2)c1N do in these assays?
FMDV antiviral: inactive; Sm TGR block: inactive; Tb PYK inh: inactive

How did COc1ccc(C(=O)c2cn(Cc3ccc(F)cc3)c3ccc(C)cc3c2=O)cc1 do in these assays?
FMDV antiviral: inactive; Sm TGR block: inactive; Tb PYK inh: inactive

Assay outcomes from PubChem BioAssay.
